Laboratory results: PubChem BioAssay (EPA / NIEHS)
Where “and” joins values, the source holds several entries; their conditions need not be identical. Identical values can stand only once. Calls of active or inactive are those of the source. How the source made its calls: active means hit-call score of the fitted dose curve at least 0.9, where 1 is the maximum; inactive means score below 0.9.

What follows are molecules tested on Human Leukocyte Antigen - DR isotype (HLADR), HLA-DRA (gene 3122) (assay: BSK_3C_HLADR: BioMAP Diversity Plus: 3C Assay for Human Leukocyte Antigen - DR isotype (HLADR) Biomarker Activity (AID 2283019)). Conditions: primary human endothelial cells (HUVEC); actives raise or lower the signal.
Experimental: BSK_3C is a cell-based, multiplexed-readout assay that uses umbilical vein endothelium, a human vascular primary cell, with measurements taken at 24 hours after chemical dosing in a 96-well plate.BSK_3C_HLADR is an assay component measured in the BSK_3C assay. It measures HLA-DR antibody related to regulation of gene expression using ELISA technology.Data from the assay component BSK_3C_HLADR was analyzed into 1 assay endpoint. This assay endpoint, BSK_3C_HLADR, was analyzed with bidirectional fitting relative to DMSO as the negative control and baseline of activity. Using a type of binding reporter, gain or loss-of-signal activity can be used to understand changes in the signaling as they relate to the gene HLA-DRA. Furthermore, this assay endpoint can be referred to as a primary readout, because this assay has produced multiple assay endpoints where this one serves a signaling function. To generalize the intended target to other relatable targets, this assay endpoint is annotated to the cell adhesion molecules intended target family, where the subfamily is MHC Class II.
The levels of cell surface (or secreted, indicated by the prefix "s") biomarker endpoints were measured by ELISA. Overt cytotoxicity to cells in confluent adherent cultures (all systems other than the BT system) was assessed by measuring total protein levels using sulforhodamine B (SRB) staining in parallel cultures at the time of biomarker measurements, indicated as SRB endpoints. For proliferation assays for adherent cell types, individual cell types are cultured at sub-confluence and relative cell numbers quantified by SRB staining at time points optimized for each system (48 h: 3C and CASM3C systems; 72 h: BT and HDF3CGF systems; 96 h: SAg system). SRB was performed by staining cells with 0.1% SRB after fixation with 10% TCA and reading wells at 560 nm.Viability and proliferation of PBMC (T cells) was quantified by Alamar Blue reduction for the SAg and BT systems. For PBMC viability (referred to as PBMC Cytotoxicity within the assay endpoint names), cells were plated (75,000/well in a 96-well plate) and then chemical samples added for 1 h before addition of activators, SEB and TSST-1 (20 ng/mL final concentration each). Cells were incubated for 90 h. Then, Alamar Blue (20 uL/well) (Invitrogen, Cat DAL1100) was added for 6 h, and the plates were read with a fluorescence microplate reader at 546/580 nm (excitation/emission). For PBMC proliferation, cells were plated and activated as above but incubated for only 16 h prior to addition of Alamar Blue. Plates were read after 6 h.

Row | SMILES | outcome | AC50
1 | C=CCN(CC=C)C(=O)C(Cl)Cl | inactive | –
2 | Clc1ccc(-c2ccccc2)cc1 | inactive | –
3 | CCCC[N+](CCCC)(CCCC)CCCC | inactive | –
4 | CCCOC(=O)c1ccccc1C(=O)OCCC | – | 7.06 µM (active)
5 | CC1(C)[C@H](C(=O)O[C@H](C#N)c2cccc(Oc3ccccc3)c2)[C@@H]1C=C(Br)Br | inactive | –
6 | COCC(=O)N(c1c(C)cccc1C)N1CCOC1=O | inactive | –
7 | O=C1C=CC(=O)C=C1 | – | 28.8 µM (active) and 13.8 µM (active)
8 | CNC(=O)Oc1cc(C)c(SC)c(C)c1 | – | 24.6 µM (active)
9 | CC(C)(C)C(O)C(Oc1ccc(-c2ccccc2)cc1)n1cncn1 (configuration not stated) | – | 30.6 µM (active)
10 | O=[N+]([O-])c1ccc(Cl)cc1 | inactive | –
11 | CCc1cc(C)cc(CC)c1-c1c(OC(=O)C(C)(C)C)n2n(c1=O)CCOCC2 | – | 24.7 µM (active)
12 | O=c1[nH]c(Cl)c(Cl)cc1Cl | inactive | –
13 | O=C(O)CCCc1ccc(N(CCCl)CCCl)cc1 | – | 15.8 µM (active) and 13.4 µM (active)
14 | COC(C)(C)CCC[C@H](C)C/C=C/C(C)=C/C(=O)OC(C)C | – | 28.3 µM (active)
15 | [Cd+2].[Cl-].[Cl-] | – | 17 µM (active) and 10.9 µM (active)
16 | CC(C)CCCCCCCOP(=O)(Oc1ccccc1)Oc1ccccc1 | – | 6.74 µM (active)
17 | O=C(CCl)c1ccccc1 | – | 3.04 µM (active)
18 | O=[N+]([O-])O | inactive | –
19 | CC(C)COP(=O)(OCC(C)C)OCC(C)C | inactive | –

Row | SMILES | outcome | AC50
20 | CC(C)CCCCCCCOC(=O)c1ccccc1C(=O)OCCCCCCCC(C)C | inactive | –
21 | CCCCCCCCCCCC#N | – | 28.6 µM (active)
22 | Oc1cc(Cl)ccc1Cl | inactive | –
23 | CC(C)(c1cc(Cl)c(O)c(Cl)c1)c1cc(Cl)c(O)c(Cl)c1 | – | 10.2 µM (active)
24 | O=[N+]([O-])C=Cc1ccccc1 | – | 2.15 µM (active)
25 | CC(C)(C)C(=O)CCl | – | 20 µM (active)
26 | Oc1ccc(C2(c3ccc(O)cc3)c3ccccc3-c3ccccc32)cc1 | – | 9.06 µM (active) and 7.06 µM (active)
27 | O=P1(NCCCl)OCCCN1CCCl (configuration not stated) | inactive | –
28 | C=CC(=O)OCC(CC)CCCC (configuration not stated) | – | 31.9 µM (active)
29 | CCC(C)c1cc([N+](=O)[O-])cc([N+](=O)[O-])c1OC(=O)C=C(C)C (configuration not stated) | – | 5.85 µM (active)
30 | O=S(=O)(c1ccccc1)c1ccccc1 | inactive | –
31 | O=c1c2ccccc2c(=O)c2c1cc(Cl)c1[nH]c3c([nH]c12)c(Cl)cc1c(=O)c2ccccc2c(=O)c13 | inactive | –
32 | O=C1C(Cl)=C(Cl)C(=O)C(Cl)=C1Cl | – | 6.64 µM (active)
33 | Cc1ccc(OP(=O)(Oc2ccc(C)cc2)Oc2ccc(C)cc2)cc1 (tested in a mixture with another compound) | – | 20 µM (active)
34 | N#CCCCCC#N | inactive | –
35 | COc1ccc(CO)cc1 | inactive | –
36 | CC(=O)/C=C/c1ccccc1 | – | 26.9 µM (active)
37 | c1ccc(Nc2ccc3ccccc3c2)cc1 | – | 31.1 µM (active)
